Measurements taken from PubChem BioAssay AID602295 (Broad Institute, 2012).
Activity calls are given as the source filed them.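 How the source made its calls: active means every separate test run called active, meaning the signal drops and a potency is fitted within twice the top valid dose; inconclusive means runs disagree, poor fit, or flat partial inhibition; inactive means all runs inactive, flat, opposite direction or too weak.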

biological target: Mitogen-activated protein kinase 3 (Homo sapiens) (UniProt P27361); assay: ERK1 kinase inhibitors, dose response, selectivity assay for Dyrk1A inhibitor NFAT project, biochemical, ADP-Glo luminescence, cherry pick, set 2 (AID 602295); conditions: 120 min; series mostly up to 10 µM; activity change, negative = inhibition: at the top concentration
Sequence (P27361 whole entry, looked up): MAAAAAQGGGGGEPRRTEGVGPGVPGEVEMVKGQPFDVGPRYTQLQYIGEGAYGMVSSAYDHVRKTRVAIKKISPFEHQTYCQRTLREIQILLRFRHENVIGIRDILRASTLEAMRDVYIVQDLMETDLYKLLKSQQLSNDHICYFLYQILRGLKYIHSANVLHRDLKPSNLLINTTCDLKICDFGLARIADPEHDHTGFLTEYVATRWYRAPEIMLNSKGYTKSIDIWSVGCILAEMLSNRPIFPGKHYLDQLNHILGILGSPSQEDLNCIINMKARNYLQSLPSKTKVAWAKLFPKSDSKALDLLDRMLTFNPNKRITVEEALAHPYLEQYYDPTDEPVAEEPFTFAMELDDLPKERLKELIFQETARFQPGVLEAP

Activity change, negative = inhibition, inactive:
Clc1ccc(CNc2cc(-c3ccc4c(c3)OCO4)ncn2)cc1 -1.91%
CCCC(=O)Nc1nc(-c2ccc3c(c2)OCCO3)cs1 -24.3%
N#CCSc1nc(Nc2ccc3c(c2)OCO3)c2ccccc2n1 -21.8%
c1csc(CCNc2ncnc3ccc(-c4ccc5c(c4)OCO5)cc23)c1 -4.93%
CN(Cc1nccs1)c1ncnc2ccc(-c3ccc4c(c3)OCO4)cc12 13.9%
COc1cccc(Nc2ncnc3sc(C)cc23)c1 -2.65%
c1cncc(CNc2ccnc(-c3ccc4[nH]ncc4c3)n2)c1 8.55%
CCN1CCN(Cc2ccc(NC(=O)c3ccc(C)c(/C=C/c4cnc(Nc5cc(N6CCNCC6)nc(C)n5)cn4)c3)cc2C(F)(F)F)CC1 15%
CN(Cc1cccs1)c1ncnc2ccc(-c3ccc4c(c3)OCO4)cc12 19.4%
Fc1cccc(Nc2nc(-c3ccncc3)nc3ccccc23)c1 10.8%
Cc1ccc(CN(C)c2ncnc3ccc(-c4ccc5c(c4)OCO5)cc23)o1 21.6%
COc1cccc(Nc2nc(-c3ccc(O)cc3)cs2)c1 18.6%
Clc1ccc(CNc2nccc(-c3ccc4c(c3)OCO4)n2)cc1Cl 33.6%
NC(=O)c1c(NC(=O)c2ccc(N3C(=O)CCC3=O)cc2)sc2c1CCCC2 -13%
Cc1ccnc(NC(=O)c2cccc(S(=O)(=O)N3CCN(c4ccccc4)CC3)c2)c1 5.59%
O=C(Nc1nc2c(s1)CCCC2)c1ccc(N2C(=O)CCC2=O)cc1 13%
Clc1ccccc1-c1ccc2ncnc(NCc3ccc4c(c3)OCO4)c2c1 0.907%
c1csc(CNc2ncnc3ccc(-c4ccoc4)cc23)c1 37.5%
c1cc(-c2ccc3c(c2)OCO3)nc(Nc2ccc3c(c2)OCO3)n1 16.3%
Cc1nc(CN(C)c2ncnc3ccc(-c4ccc5c(c4)OCO5)cc23)cs1 9.05%
Fc1c(-c2ccc3ncnc(NCc4cccs4)c3c2)ccc2c1OCO2 15.5%
O=C(CSc1nnnn1-c1ccc(O)cc1)Nc1ccc(N2CCOCC2)c(Cl)c1 14.9%
Cc1cc(NCCCn2ccnc2)n2ncc(-c3ccc(Cl)cc3)c2n1 19.3%
Cc1ccsc1CN(C)c1ncnc2ccc(-c3ccoc3)cc12 9.45%
CC1Cc2ccccc2N1c1ncnc2nc[nH]c12 (stereo not drawn) -6.05%
c1cncc(CNc2ccnc(-c3ccc4cn[nH]c4c3)n2)c1 23.2%
N#Cc1c(C(F)(F)F)cc(-c2cccc(Cl)c2)[nH]c1=O -9.95%
Clc1cc(Cl)cc(CNc2cc(-c3ccc4c(c3)OCO4)ncn2)c1 4.5%
COc1ccc(-c2nccc(NCc3ccc(C)cc3)n2)cc1 -1%
O=C(Nc1nc(-c2ccc3c(c2)OCCO3)cs1)c1ccco1 22.4%
Cc1c(-c2ccnc(NCc3cccnc3)n2)sc(=O)n1C -13.9%
Cc1noc(CN(C)c2ncnc3ccc(-c4ccc5c(c4)OCO5)cc23)n1 24.3%

outcome, inactive:
CCOC(=O)c1ccc(-c2ccc3ncnc(NCc4ccc(C)o4)c3c2)o1
